{"source": "the supplement of paper PMC7866885", "about": "“A novel bicyclic 2,4-diaminopyrimidine inhibitor of Streptococcus suis dihydrofolate reductase” (PeerJ, 2021)", "note": "± gives the standard deviation."}
{"test_system": "Streptococcus suis P1/7", "assay": "percent growth relative to DMSO control; higher = less growth inhibition", "details": "10 µM; incubation time 18 h", "protocol": "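CLSI broth microdilution: 5x10^4 CFU of Streptococcus suis (strain P1/7 or HE06) incubated with 10 µM Pathogen Box compound in cation-adjusted Mueller Hinton broth, 37 °C, 5% CO2, 18 h. Growth read as OD600 and expressed as percent of the DMSO-treated control (100%); mean ± SD of three independent experiments.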", "units": {"percent growth": "%"}}
{"molecule": "NCC(=O)N1CCn2c(nc(-c3ccccc3)c2Nc2ccc3c(c2)OCO3)C1", "percent growth": "71.3 ± 25"}
{"molecule": "NCC(c1cccs1)S(=O)(=O)c1ccccc1", "note": "(stereo not given)", "percent growth": "90.2 ± 41"}
{"molecule": "COc1ccc(Cl)cc1NC(=O)CN(C)C(=O)c1cnn(-c2ccccc2)n1", "percent growth": "80.3 ± 29"}
{"molecule": "CCOc1ccc2cc(-c3nn(C(C)(C)C)c(N)c3C(N)=O)cnc2c1", "percent growth": "83.1 ± 23"}
{"molecule": "CC(C)(C)OC(=O)N1CCN(c2cc(-c3ccc(Oc4ccccc4)cc3)n[nH]2)CC1", "percent growth": "28.7 ± 42"}
{"molecule": "O=C(C1CCN(c2nnc(-n3cccc3)s2)CC1)N1CCC(Cc2ccccc2)CC1", "percent growth": "100 ± 41"}
{"molecule": "C[C@@H]1[C@H](O)[C@@H](C)/C=C/C=C/C=C/C=C/C=C/C=C/C=C/[C@H](O[C@@H]2O[C@H](C)[C@@H](O)[C@H](N)[C@@H]2O)C[C@@H]2O[C@](O)(C[C@@H](O)C[C@@H](O)[C@H](O)CC[C@@H](O)C[C@@H](O)CC(=O)O[C@H]1C)C[C@H](O)[C@H]2C(=O)O", "percent growth": "92.3 ± 14"}
{"molecule": "CC(C)(C(=O)Nc1ccc(F)cc1)n1cc(-c2ccccc2F)cn1", "percent growth": "84.1 ± 6.1"}
{"molecule": "CCCCc1ccc(NC(=O)Nc2ccc(O[C@H]3CCCC[C@@H]3N(C)c3ccccc3)c(F)c2)cc1", "percent growth": "67.2 ± 2.9"}
{"molecule": "CCOc1ccc(OCC(=O)Nc2cc(C)cc(C)c2)cc1", "percent growth": "94.3 ± 16"}
{"molecule": "CCOc1ccc2cc(-c3nn(CC4CCN(C)CC4)c4ncnc(N)c34)ccc2c1", "percent growth": "99.3 ± 11"}
{"molecule": "c1ccc(Oc2ccc(-c3cc(C4CCOCC4)[nH]n3)cc2)cc1", "percent growth": "49.6 ± 19"}
{"molecule": "Nc1ncnc2c1ncn2C[C@@H](O)[C@@H](O)C(=O)O", "percent growth": "87.3 ± 15"}
{"molecule": "CCCn1c(CNc2ccccc2O)nc2ccccc21", "percent growth": "82.1 ± 38"}
{"molecule": "Cc1cc(C)nc(-n2nc(C)cc2Nc2ccccc2)n1", "percent growth": "0.0724 ± 0.12"}
{"molecule": "O=C(Nc1ccc(N2CCNCC2)cc1)c1ccn2ncc(-c3cccc(Cl)c3)c2n1", "percent growth": "75.2 ± 22"}
{"molecule": "O=C1N(Cc2cc3ccccc3s2)CC2CN(Cc3ccccc3)CCN12", "note": "(stereo not given)", "percent growth": "83.1 ± 18"}
{"molecule": "FC(F)(F)c1cnc(Sc2nnc(-c3ccncc3)o2)c(Cl)c1", "percent growth": "67.2 ± 20"}
{"molecule": "CCN(CC)C(=O)N1CCN(C)CC1", "percent growth": "91.1 ± 17"}
{"molecule": "COc1ccc(OC(C)C(=O)Nc2ccc(Cl)cc2C)cc1", "note": "(stereo not given)", "percent growth": "82.7 ± 6.3"}
{"molecule": "Cc1[nH]c2cc(F)cc(F)c2c(=O)c1-c1ccc(Oc2ccc(OC(F)(F)F)cc2)cc1", "percent growth": "88.9 ± 18"}
{"molecule": "COc1ccc(-c2cc(NC(=O)c3ccc(F)cc3Cl)ccc2OC)cc1", "percent growth": "96 ± 31"}
{"molecule": "CN1CCN(c2nccc3nc(-c4ccc(F)c(F)c4)[nH]c23)CC1", "percent growth": "68.8 ± 13"}
{"molecule": "CC(C)NCC(=O)Nc1cccc(C(=O)Nc2cccc(C(F)(F)F)c2)c1", "percent growth": "125 ± 65"}
{"molecule": "O=C(C1CCN(c2cc(-n3cccc3)ncn2)CC1)N1CCc2ccccc2C1", "percent growth": "59.5 ± 45"}
{"molecule": "CCCn1c(NC(=O)c2ccc3ccccc3n2)nc2ccccc21", "percent growth": "0.618 ± 1.5"}
{"molecule": "CC1CCCN(C(=O)C(C)Nc2cc(Cl)ccc2N2CCOCC2)C1", "note": "(stereo not given)", "percent growth": "94.4 ± 32"}
{"molecule": "CN1CCN(S(=O)(=O)c2ccc(-c3ccc4c(Nc5ccc6nn[nH]c6c5)ccnc4c3)cc2)CC1", "percent growth": "63 ± 23"}
{"molecule": "COc1cccc(NC(=O)c2c(NC(=O)c3cccnc3)sc3c2CCC3)c1", "percent growth": "86.6 ± 15"}
{"molecule": "CC(C)(C)C(=O)N(CCCCCCN1C[C@H](O)[C@@H](O)[C@H](O)[C@H]1CO)C1CCCCCC1", "percent growth": "130 ± 56"}
{"molecule": "CCc1ccc(C(NCc2nc(N)nc(N(C)C)n2)C(C)C)cc1", "note": "(stereo not given)", "percent growth": "4.17 ± 0.94"}
{"molecule": "CC(=O)Nc1ccc(NC(=O)c2cc(-c3cc(Cl)ccc3O)[nH]n2)cc1", "percent growth": "104 ± 13"}
{"molecule": "CC(C)(C)OC(=O)N1CCN(c2nccc(-c3ccc(-c4ccc(Cl)cc4)s3)n2)CC1", "percent growth": "129 ± 42"}
{"molecule": "NC(=O)c1cc(-c2ccsc2)ccc1OCCOc1ccccc1", "percent growth": "120 ± 58"}
{"molecule": "Cc1nc2ccccn2c1C(=O)NCc1ccc(Cl)cc1", "percent growth": "133 ± 76"}
{"molecule": "COc1cc(Br)cc2cc(C(=O)Nc3cccc(C(F)(F)F)c3)c(=O)oc12", "percent growth": "115 ± 52"}
{"molecule": "OCCc1ccc(Nc2nccc(-c3nnc4ccccn34)n2)cc1", "percent growth": "88.5 ± 13"}
{"molecule": "O=C(NC1=NCCS1)c1sc2cc(F)ccc2c1Cl", "percent growth": "88.6 ± 14"}
{"molecule": "CNC(=O)c1cc(S(=O)(=O)N2CCN(c3ccccn3)CC2)cs1", "percent growth": "129 ± 58"}
{"molecule": "COC(=O)C1=C(C)NC(C)=C(C(=O)OC(C)C)C1c1cccc2nonc12", "note": "(stereo not given)", "percent growth": "73.6 ± 34"}
